Assay outcomes deposited in PubChem by The Scripps Research Institute Molecular Screening Center.
FBW7 act – FBW7 E3 ligase activators, primary screen, biochemical, AlphaScreen, human. F-box/WD repeat-containing protein 7 (Homo sapiens), Q969H0. AlphaScreen FBW7–phospho-cyclin E peptide binding, activator screen. normalized activity (activation), % at 26.1 µM. actives 0.13% (n = 650,000); in the data active = normalized activity above about 1.9%;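 note: purified mutant Fbw7 with reduced substrate affinity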
GPR151 activ – activators of human GPR151, primary screen, cell-based, PathHunter beta-arrestin, luminescence | activation, % at 11.2 µM | PathHunter beta-arrestin GPR151 cells | AID 1508602, 2020 | G-protein coupled receptor 151 (Homo sapiens), Q8TDV0 | actives 1% (n = 650,000); in the data active = activation above about 4.9%;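 note: 0% = median of compound wells and 100% = cells with positive control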
TEAD-YAP block – TEAD-YAP interaction inhibition, primary screen, TEAD-YAP interaction inhibitor project, luminescence, HEK-TIYL cells. TEAD-Gal4/YAP UAS-luciferase luminescence. AID 1259422, 2018. actives 1.4% (n = 640,000). inhibition, % at 9.12 µM; in the data active = inhibition above about 32%;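 note: 0% = median of test compound wells and 100% = reference inhibitor wells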
MITF inh – MITF inhibitors, primary screen, biochemical, AlphaScreen, human | Microphthalmia-associated transcription factor (Homo sapiens), O75030 | AlphaScreen MITF homodimerization, bead proximity signal | inhibition, % at 2.6 µM | actives 0.91% (n = 650,000); in the data active = inhibition above about 50%;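 note: 0% = vehicle wells with protein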
GPR151 conf act – GPR151 activators, triplicate retest, confirmation, cell-based, PathHunter beta-arrestin, luminescence; shares compounds with GPR151 activ; GPR151 PathHunter beta-arrestin cells, 90 min; % of EA-reagent control over plate median; activation, % at 11.2 µM; 6,700 tested, under 10 active; AID 1508609, 2020;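 active = mean percent activation across replicates above the confirmation screen cutoff of 4.91%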
GPR119 counter – GPR119 activators in beta-arrestin cells, counter-screen for GPR151 activator project, cell-based, PathHunter beta-arrestin, luminescence, triplicate | shares compounds with GPR151 activ | activation, % at 11.2 µM | AID 1508611, 2020 | actives 0.3% (n = 6,700) | 90 min; 0 = compound-well median, 100 = enzyme-acceptor control;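 active = mean percent activation in the counterscreen above 29.09%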;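 note: counterscreen on off-target GPR119 to flag nonselective hits from the GPR151 activator screen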
Target sequence (Q8TDV5 whole entry, looked up): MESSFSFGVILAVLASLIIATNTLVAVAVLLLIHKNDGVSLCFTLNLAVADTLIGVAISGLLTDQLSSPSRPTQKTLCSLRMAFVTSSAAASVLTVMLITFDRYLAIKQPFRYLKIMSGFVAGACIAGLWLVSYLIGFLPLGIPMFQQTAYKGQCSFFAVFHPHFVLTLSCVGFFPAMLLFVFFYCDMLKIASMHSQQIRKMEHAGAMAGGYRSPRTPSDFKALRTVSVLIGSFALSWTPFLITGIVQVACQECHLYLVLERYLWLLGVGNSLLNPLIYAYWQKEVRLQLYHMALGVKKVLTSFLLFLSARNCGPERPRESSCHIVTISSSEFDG
Starred values were filed as active, the others as inactive. This is a sample that favours compounds with a hit; in the whole collection about 3.4% have one here.

For O=C1CC(c2ccccc2)Sc2nc3ccccc3n21 (stereo not given) the results were FBW7 act 0, GPR151 activ 1, TEAD-YAP block -33 and MITF inh 5.
Screening COc1cccc(CN2CCN(Cc3ccco3)[C@@H](C)C2)c1 returned FBW7 act 0, GPR151 activ -1, TEAD-YAP block 2 and MITF inh 3.
Screening CC(=O)c1nn(-c2cccc(Cl)c2)cc1C(=O)c1cccs1 returned FBW7 act 0, GPR151 activ 6.4*, TEAD-YAP block -2, MITF inh 9, GPR151 conf act 0 and GPR119 counter -8.
`CC1(C)CC(=O)C2=C(C1)N(c1ccc(Cl)cc1)C(N)=C(C#N)C2c1ccc2c(c1)OCO2` (stereo not given) gave FBW7 act 0, GPR151 activ 14*, TEAD-YAP block -6, MITF inh -7, GPR151 conf act 0 and GPR119 counter -3.
COC(=O)COc1ccc(S(=O)(=O)NCCC2=CCCCC2)cc1C was read as FBW7 act 0, GPR151 activ 30*, TEAD-YAP block -1, MITF inh 2, GPR151 conf act 0 and GPR119 counter 2.
Screening COC(=O)c1ccc(OC(=O)COC(=O)CN2C(=O)c3cccc([N+](=O)[O-])c3C2=O)cc1 returned FBW7 act 0, GPR151 activ 0, TEAD-YAP block 5 and MITF inh 15.
Screening CC(=O)c1c(C)[nH]c(C(=O)COC(=O)CCCN2C(=O)c3ccccc3C2=O)c1C returned FBW7 act 0, GPR151 activ 0, TEAD-YAP block 6 and MITF inh 7.
`Cc1ccc2c(CSc3n[nH]c(N)n3)cc(=O)oc2c1C` gave FBW7 act 0, GPR151 activ 11*, TEAD-YAP block -22, MITF inh -2, GPR151 conf act 0 and GPR119 counter 9.
Screening CCCCc1cc(=O)oc2c(C)c(OCC(=O)OC(C)(C)C)ccc12 returned FBW7 act 0, GPR151 activ 5.7*, TEAD-YAP block -2, MITF inh 6, GPR151 conf act 0 and GPR119 counter -1.
`Cc1csc2nc(-c3ccc(NS(=O)(=O)N(C)C)cc3)cn12` gave FBW7 act 0, GPR151 activ 0, TEAD-YAP block 2 and MITF inh 13.
Cc1nnc2c(Nc3ccccc3N3CCCCC3)nc3ccccc3n12 was read as FBW7 act 0, GPR151 activ 0, TEAD-YAP block -4 and MITF inh 2.
